# In PubChem BioAssay AID2088 (The Scripps Research Institute Molecular Screening Center, 2009):
# Assay: HeLa cell cycle G2/M accumulation – FACS, mechanism study for Wee1 degradation inhibitor project, late-stage follow-up (AID 2088)
# Settings: HeLa Wee1-luciferase degradation, luminescence, G2/M arrest assay, compound-treated cells, stronger effect = higher value, concentration not given here
smiles,measurement,value
Cc1ccnc(NC(=O)CCCOc2cc(=O)n(C)c3ccccc23)c1,G2/M cells,30.5%
